Measured values taken from the supplement of paper PMC6897291.

Test system: U-2932
Assay: growth inhibition by drug alone (1 - RLU/untreated control) (fraction); higher = stronger inhibition
Settings: 177Lu-lilotomab satetraxetan 0 ug/ml
Experimental: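 U-2932 ABC-DLBCL cells were pretreated or not for 18 h with 1 ug/ml 177Lu-lilotomab satetraxetan (600 MBq/mg), washed and seeded (3000 cells/well) on 384-well plates pre-printed with the Selleck Cambridge Cancer Compound library. Viability was read by RealTime-Glo luminescence on days 3-6 after seeding. Effect = 1 - RLU/mean RLU of the 48 untreated no-drug control wells per plate; Bliss score = (M-E)/(1-Fa), with E the expected Bliss-additive effect.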

CC(C)[C@]12O[C@H]1[C@@H]1O[C@]13[C@]1(O[C@H]1C[C@H]1C4=C(CC[C@@]13C)C(=O)OC4)[C@@H]2O [Triptolide]
growth inhibition by drug alone (10 nM, time (day): 3): 0.345 | growth inhibition by drug alone (10 nM, time (day): 4): 0.52 | growth inhibition by drug alone (10 nM, time (day): 5): 0.63 | growth inhibition by drug alone (10 nM, time (day): 6): 0.677 | growth inhibition by drug alone (1000 nM, time (day): 3): 0.959 | growth inhibition by drug alone (1000 nM, time (day): 4): 0.971 | growth inhibition by drug alone (1000 nM, time (day): 5): 0.978 | growth inhibition by drug alone (1000 nM, time (day): 6): 0.982

C=C1C[C@@H]2[C@H](CC[C@]3(C)C(=O)CC[C@@H]23)[C@@]2(C)C=CC(=O)C=C12 [Exemestane]
growth inhibition by drug alone (10 nM, time (day): 3): 0.0753 | growth inhibition by drug alone (10 nM, time (day): 4): 0.00319 | growth inhibition by drug alone (10 nM, time (day): 5): -0.0809 | growth inhibition by drug alone (10 nM, time (day): 6): -0.0708 | growth inhibition by drug alone (1000 nM, time (day): 3): -0.0344 | growth inhibition by drug alone (1000 nM, time (day): 4): -0.0359 | growth inhibition by drug alone (1000 nM, time (day): 5): -0.1 | growth inhibition by drug alone (1000 nM, time (day): 6): 0.0186

N[C@@H](Cc1ccc(N(CCCl)CCCl)cc1)C(=O)O [Melphalan]
growth inhibition by drug alone (10 nM, time (day): 3): 0.0288 | growth inhibition by drug alone (10 nM, time (day): 4): 0.0447 | growth inhibition by drug alone (10 nM, time (day): 5): -0.0175 | growth inhibition by drug alone (10 nM, time (day): 6): -0.0774 | growth inhibition by drug alone (1000 nM, time (day): 3): -0.0212 | growth inhibition by drug alone (1000 nM, time (day): 4): 0.00786 | growth inhibition by drug alone (1000 nM, time (day): 5): -0.0265 | growth inhibition by drug alone (1000 nM, time (day): 6): -0.169

O=C(O)c1nn(Cc2ccc(Cl)cc2Cl)c2ccccc12 [Lonidamine]
growth inhibition by drug alone (10 nM, time (day): 3): 0.129 | growth inhibition by drug alone (10 nM, time (day): 4): 0.0861 | growth inhibition by drug alone (10 nM, time (day): 5): 0.00199 | growth inhibition by drug alone (10 nM, time (day): 6): -0.13 | growth inhibition by drug alone (1000 nM, time (day): 3): 0.0943 | growth inhibition by drug alone (1000 nM, time (day): 4): 0.0942 | growth inhibition by drug alone (1000 nM, time (day): 5): -0.0767 | growth inhibition by drug alone (1000 nM, time (day): 6): -0.0595

O=C(Oc1ccc([N+](=O)[O-])cc1)N1CCC(C(O)(c2ccc3c(c2)OCO3)c2ccc3c(c2)OCO3)CC1
growth inhibition by drug alone (10 nM, time (day): 3): 0.0143 | growth inhibition by drug alone (10 nM, time (day): 4): 0.0129 | growth inhibition by drug alone (10 nM, time (day): 5): -0.0257 | growth inhibition by drug alone (10 nM, time (day): 6): -0.105 | growth inhibition by drug alone (1000 nM, time (day): 3): -0.0233 | growth inhibition by drug alone (1000 nM, time (day): 4): 0.0131 | growth inhibition by drug alone (1000 nM, time (day): 5): -0.0194 | growth inhibition by drug alone (1000 nM, time (day): 6): -0.0568
